Compound activity as filed in PubChem.
HepG2 tox: kills HepG2 cells in TGF-b inhibitor counter-screen. HepG2 CAGA-GFP viability, ATP luminescence, 18 h. Potency, µM (doses to about 46.1 µM), for the others: top-dose activity change, negative = cytotoxicity, actives largely listed as cytotoxic. actives 0.76% (n = 410,000). AID 588856
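HepG2 CAGA-GFP cells (1000/well, DMEM with 1% FBS) received compound, then TGF-beta at 500 pg/mL final, and were incubated 18 hours at 37 degrees C. Viability was read by CellTiter-Glo luminescence. Media-only wells were set as complete cell-killing and DMSO as no toxicity.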
TDP1 cell CPT: growth inhibition of DT40 Tdp1-/-;hTDP1 cells with camptothecin (screen for TDP1 inhibitors); chicken DT40 Tdp1-/-;hTDP1 cells + 20 nM CPT, ATP luminescence, 48 h; Potency, µM (top dose mostly 46.2 µM), for the others: at the top dose activity change, negative = growth inhibition, usual class: inhibitors; actives 12% (n = 420,000); note: % is set by controls: 0 for no effect and ±100 for the full control effect; nearly all actives have a fitted effect of over 55% in size
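Cell growth measured by CellTiter-Glo luminescence after a minimum 48 h, 37 C compound exposure with 20 nM CPT in Tdp1-knockout DT40 cells stably expressing hTDP1, seeded 400/well; qHTS titration format.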
TGFb SMAD3 inh: TGF-b pathway inhibition; HepG2 CAGA-GFP TGF-b/SMAD3 reporter, GFP fluorescence, 18 h; TGF-beta stimulated, 500 pg/mL final; Potency, µM (top dose mostly 46.1 µM), for inactives: at the top dose activity, negative = inhibition, actives largely listed as inhibitors; actives 1.2% (n = 410,000); note: % is set by controls: 0 for no effect and ±100 for the full control effect; nearly all actives have a fitted effect of over 65% in size
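Per well, imaged GFP fluorescence of HEPG2 CAGA-GFP cells gives the signal; cells get compound, then TGF-beta (500 pg/mL final), 18 h at 37 degrees C; %Activity versus -TGF-beta and +DMSO controls.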
ATXN2 expr inh: ATXN2 expression inhibition; HEK-293 ATXN2-luciferase reporter, luminescence, 24 h; Potency, µM (series often up to 57 µM), for the others: top-dose activity change, negative = inhibition, most hits filed as inhibitors; actives 0.72% (n = 360,000); note: % is set by controls: 0 for no effect and ±100 for the full control effect; nearly all actives have a fitted effect of over 55% in size
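ATXN2-luciferase reporter cells (luciferase flanked by upstream and downstream ATXN2 gene portions) were treated 24 h at 37 °C with compounds at up to 57 uM. SteadyGlo luminescence gave expression; GF-AFC fluorescence gave viability.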
TDP1 cell noCPT: qHTS for Inhibitors of human tyrosyl-DNA phosphodiesterase 1 (TDP1): qHTS in cells in absence of CPT | AID 686978, 2013 | Potency, µM (doses to about 46.2 µM), for inactives: top-dose activity change, negative = growth inhibition, hits mostly inhibitors | DT40 Tdp1-/- hTDP1 cells, no CPT, ATP luminescence, 48 h | actives 15% (n = 420,000); note: % is set by controls: 0 for no effect and ±100 for the full control effect; nearly all actives have a fitted effect of over 55% in size
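Camptothecin absent (DMSO only). Human TDP1-complemented DT40 knockout cells, 400 cells/well, 37 °C for minimum 48 hr; ATP measured via CellTiter-Glo, 30 min dark incubation, luminescence.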
ATXN viability: reduces viability in counter-screen for ATXN expression inhibitors; S2 cells (HEK-293 line with an ATXN2-luciferase reporter) viability, CellTiter-Fluor protease fluorescence, 24 h; Potency, µM (highest dose often 56.7 µM), actives largely listed as cytotoxic; actives 0.49% (n = 400,000); AID 651635; note: nearly all actives have a fitted effect of over 40% in size
* = called active by the depositor; i = inactive; ? = inconclusive; . = no result shown; [ ] = remark or other dose. Hits are enriched below; roughly 17% of the tested compounds scored in any of these assays. Calls come from the whole dose curve; as a rule, active = well fitted curve in the direction sought with a large enough effect; inconclusive = small, poorly fitted or top-dose-only effect, or another doubt; inactive = no such curve, though single readings can be large; an effect the other way counts as inactive or inconclusive. Potency is the fitted concentration of half-maximal effect.

SMILES	HepG2 tox	TDP1 cell CPT	TGFb SMAD3 inh	ATXN2 expr inh	TDP1 cell noCPT	ATXN viability
CCCCn1c(N)c(N(CCC(C)C)C(=O)c2ccc(C)c(S(=O)(=O)N3CCOCC3)c2)c(=O)[nH]c1=O	-7%	0%	0%	7%	1%	?
Cc1ccc(S(=O)(=O)N2CCN(C(=O)COC(=O)c3cnc(C)cn3)CC2)c(C)c1	3%	12%	-7%	-1%	-3%	i
COc1ccc(S(=O)(=O)N2CCOC2CNC(=O)C(=O)NCCc2ccccc2OC)cc1 (centres undefined)	-17%	-28%	9%	-25%	-29%	?
Cc1ccc2nc(Cl)c(C3CC(c4cccs4)=NN3C(=O)CCC(=O)O)cc2c1 (centres undefined)	-6%	-1%	-2%	.	5.2µM*	i
O=C(CN1CCN(c2ccccc2O)CC1)Nc1ccc([N+](=O)[O-])cc1Br	-1%	?	1%	-5%	23µM*	i
CCN1C2OC3OC4C(OC3OC2N(CC)S1(=O)=O)N(CC)S(=O)(=O)N4CC (centres undefined)	14%	12%	6%	.	-14%	i
CCc1nc2ccc(C(=O)N(C)CCN(C)C)cn2c1N(C)CCC(C)C	-24%	5%	-4%	8%	?	i
CCc1nc(Nc2ccc(N3CCN(C(C)=O)CC3)cc2)c2oc3ccccc3c2n1	-42%	21µM*	-4%	-13%	13µM*	i
CCCc1nc2ccccc2c(C(=O)OC(C)C(=O)NCc2ccc3c(c2)OCO3)c1CC (centres undefined)	-17%	29µM*	?	0%	18µM*	i
CCOc1cc(NC(=S)NCCCN2CCOCC2)c(OCC)cc1NC(=O)c1ccco1	-22%	-4%	0%	0%	-1%	i
COc1ccccc1NC(=O)c1c(NCc2ccc(OC)c(OC)c2OC)sc2c1CCCC2	-34%	?	?	-28%	?	?
O=S(=O)(NC1CCCCC1)c1cccc(-c2nnc(-c3ccccc3)o2)c1	-23%	?	-19%	-4%	15µM*	i
COc1ccc(CC(=O)NCCS(=O)(=O)N2CCN(c3ccccc3OC)CC2)cc1	12%	29µM*	3%	5%	?	i
Cc1ccc(F)c(S(=O)(=O)NC(=O)C2(C)CCN2C(=O)C2(c3ccc(Cl)cc3)CC2)c1 (centres undefined)	0%	-10%	-1%	11%	-4%	i
COc1ccc(-c2csc(C(C#N)=C(O)CSc3nccn3C)n2)cc1OC	-16%	8%	-4%	9%	?	i
CCOC(=O)c1cc2c(=O)n3ccccc3nc2n(Cc2ccco2)c1=NC(=O)c1cccc(Br)c1	-44%	16µM*	2%	2%	?	.
COc1cccc(Nc2nc(-c3sc(NC(=O)c4ccccc4)nc3C)cs2)c1	-37%	18µM*	5%	15%	21µM*	i
CN1CCN(c2ccc(C(CC(N)=O)NC(=O)Cc3ccc(Br)cc3)cc2[N+](=O)[O-])CC1 (centres undefined)	0.32µM*	3%	-13%	-3%	3%	i
CCN(CC)C(=O)C1CCCN(c2ccc([N+](=O)[O-])cc2/C=N/NC(=O)c2cccc([N+](=O)[O-])c2)C1 (centres undefined)	-14%	21µM*	3%	-12%	?	i
O=c1cc(-c2ccc(O)c(O)c2)oc2cc(OC3OC(CO)C(O)C(O)C3O)cc(O)c12 (centres undefined)	.	5%	.	.	-2%	.
COC(=O)c1c(C)[nH]c(C(=O)COc2ccc3ccc(=O)oc3c2)c1C	-27%	?	1%	-21%	9.2µM*	i
COc1ccc2[nH]c3c(c2c1)CCN1C(=O)C(CC(=O)NC(C)(C)C)C[C@H](C(=O)N2CCOCC2)[C@@]31CCC1CCCC1 (some centres undefined)	-13%	-29%	?	5%	-26%	i
CCOC(=O)c1c(S(=O)(=O)N2CCCC(C(=O)Nc3ccccn3)C2)c(C)n(C)c1C (centres undefined)	-17%	-13%	-2%	4%	4%	i
c1ccc2c(c1)[nH]c1c(N3CCC4(CC3)OCCO4)ncnc12	-5%	16µM*	?	-22%	7.3µM*	i
